Shiga inhibitor = inhibitors of Shiga toxin in Vero cells; Vero cells, Shiga toxin protein synthesis inhibition reporter; inhibition, % at 38.7 µM; hit rate 9.2% among 290,000; in the data active = inhibition mostly above about 28%, no sharp cut-off; inactive = mostly below about 43%
Pf growth 48h = P. falciparum growth inhibition at 48 hours (one generation); P. falciparum luciferase growth in erythrocytes, 48 h; Potency, µM (series often up to 28.7 µM), most hits filed as inhibitors; hit rate 5.9% among 310,000; AID 504832
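Compounds are pin-transferred into medium, infected erythrocytes (2% hematocrit, 0.1% parasitemia final) are added, and plates sit one parasite generation at 37 C in 5% CO2. Detection reagent is then added and luminescence measured.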
CHX counter = counter-screen for Shiga toxin inhibitors: cycloheximide protein synthesis inhibition; max response, %; hit rate 12% among 300,000; cell reporter, cycloheximide protein synthesis inhibition counterscreen; in the data active = max response mostly above about 13%, no sharp cut-off; inactive = mostly below about 14%; also: read at 38.3 µM for the half of the compounds with a filed dose
Pf growth 96h = P. falciparum growth inhibition at 96 hours; P. falciparum luciferase reporter growth, 96 h; Potency, µM (titrated, usually from 28.7 µM), usual class: inhibitors; hit rate 6.9% among 320,000
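P. falciparum expressing integrated firefly luciferase grown in erythrocytes (2% hematocrit, 0.05% parasitemia final) with compounds for 96 hours at 37 C, 5% CO2. Growth inhibition read as loss of luminescence after adding luciferase detection reagent.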
NS1 function inh = blocks influenza NS1 protein function. Potency, µM (top dose mostly 46.1 µM). hit rate 0.4% among 270,000. AID 2326; calls by dose curve; also: actives are rising curves; nearly all actives have a fitted effect of over 50% in size
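S. cerevisiae expressing influenza A NS1, grown in glucose, washed, then diluted 1:100 into pH 6.0 -URA galactose medium with 23 nl compound. Growth recovery read as OD600; NS1-free strain serves as control.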
SARS PLP yeast = blocks SARS-CoV papain-like protease in a yeast assay | S. cerevisiae expressing SARS-CoV PLpro, growth rescue | Potency, µM (highest dose often 32.9 µM), usual class: activators | hit rate 0.19% among 330,000 | AID 485353; calls by dose curve; also: nearly all actives have a fitted effect of over 55% in size
Each line names hits and unclear results; the compound was inactive in the other large screens. In the library only some 21% were active in any assay of this set; here they are far more common. Unless noted, calls follow the shape of the dose curve; as a rule, active = well fitted inhibition curve with a large enough effect; inconclusive = small, poorly fitted or top-dose-only effect, or another doubt; inactive = no such curve, though single readings can be large or run the other way.

CC(=O)Oc1ccc(C(=O)Nc2cccc(C(=O)Nc3ccccc3C(=O)O)c2)cc1	none
Cc1nnc(SCc2ccccc2F)n1NCc1cccs1	CHX counter 24 (no result: Pf growth 96h)
CCOC(=O)C1=C(C)NC(=S)N(C=O)C1c1ccccc1 (stereo not given)	none (no result: NS1 function inh)
O=C(CN1CCCc2ccccc21)N1CCc2ccccc21	Shiga inhibitor 48, Pf growth 48h inconclusive, CHX counter 28
COc1ccc(OC)c(NC(=O)NC2CCCc3ccccc32)c1 (stereo not given)	Pf growth 48h inconclusive, Pf growth 96h inconclusive
O=S(=O)(c1cc(-c2nc3ccccc3s2)ccc1Cl)N1CCOCC1	Pf growth 48h inconclusive
CC(C)N1C(=O)S/C(=C/c2ccc3c(c2)n(C)c(=O)n3C)C1=O	Pf growth 96h inconclusive
COC(=O)c1sc(NC(=O)CSc2nc3cccnc3n2C)nc1C	none
Cc1ccc(-c2nn(-c3ccccc3)cc2/C=N/NS(=O)(=O)c2ccccc2)cc1	Pf growth 48h inconclusive, CHX counter 36.1, Pf growth 96h inconclusive
Cc1ccc2oc(=O)cc(CN3CCN(C/C=C/c4ccccc4)CC3)c2c1	Pf growth 48h inconclusive, Pf growth 96h 8.3µM
CCOc1ccc(CN(C)C(=O)CN2C(=O)NC3(CCCc4ccccc43)C2=O)cc1 (stereo not given)	Pf growth 48h inconclusive, Pf growth 96h 1.2µM (no result: Shiga inhibitor, CHX counter, NS1 function inh)
COc1cccc(CN2CCNC(=O)C2CC(=O)N2CCCCO2)c1OC (stereo not given)	none
Cc1cnc(NC(=O)c2cc3c(s2)CCCC3)s1	Shiga inhibitor 60.6, CHX counter 40.4 (no result: Pf growth 48h)
CCn1c(Cc2ccccc2)nnc1SCC(=O)Nc1ccccc1N1CCOCC1	Pf growth 48h inconclusive, Pf growth 96h 3.3µM
O=C(c1cc(COc2ccc(F)cc2F)on1)N1CC[C@@H]2CCCC[C@H]2C1	Pf growth 96h inconclusive
Clc1ccc(-c2csc(N3CCC(c4ccccc4)C3)n2)cc1 (stereo not given)	Shiga inhibitor 95
COc1ccccc1CNS(=O)(=O)c1c(C)[nH]c(C)c1C(=O)N1CCCC1	none
COc1ccc2c(c1OC)C(=O)OC2C1c2cc3c(cc2CCN1C)OCO3 (stereo not given)	Pf growth 96h 11.7µM
COc1ccc(C(=O)N2CCN(C3CCC(c4ccccc4)CC3)CC2)cc1OC (stereo not given)	Pf growth 48h inconclusive, Pf growth 96h 9.28µM
O=C1C2=C(C(=O)c3ccccc31)C1O[C@](CCCCN3C(=O)c4ccccc4C3=O)(Cc3ccccc31)O2	Pf growth 48h inconclusive, Pf growth 96h inconclusive
Cc1cc(NC(=O)C2CC2)ncc1NC(=O)c1ccccn1	Shiga inhibitor 70.7, CHX counter 40.1
CCC(c1nnc(SCC(=O)Nc2ccc(Cl)cc2C(F)(F)F)n1C1CCCCC1)N(C)C (stereo not given)	Pf growth 48h inconclusive, Pf growth 96h inconclusive
O=S(=O)(/N=C(/Nc1cccc2ccccc12)c1ccccc1)c1ccccc1	Pf growth 48h inconclusive
COc1cc(OC)c(NC(=O)c2cccc(F)c2)cc1Cl	none
COCCNc1oc(/C=C/c2ccccc2)nc1C#N	Shiga inhibitor 113, CHX counter 56
O=C(COc1cccc2c1CCNC2=O)Nc1ccc(Cl)cc1	Pf growth 96h inconclusive (no result: Shiga inhibitor, CHX counter, NS1 function inh)
N#Cc1ccc(NC(=O)Nc2ccc(Cl)cc2)cc1	Shiga inhibitor 61, Pf growth 48h inconclusive, CHX counter 38
COc1cc2[nH]c(=S)nc(NCc3ccccc3)c2cc1OC	Pf growth 96h 0.522µM
CCOC(=O)c1c(NC(=O)CC2SC(N)=NC2=O)sc2c1CCCC2 (stereo not given)	none
Cc1ccccc1SCC(=O)Nc1cc(S(=O)(=O)N2CCOCC2)ccc1N1CCOCC1	Pf growth 48h 8.28µM, Pf growth 96h inconclusive
Cc1ccc(-c2nnc(SCC(=O)NC(=O)Nc3ccc(C)cc3C)n2N)cc1	Pf growth 96h inconclusive
CCc1ccc(-c2cc(C)no2)cc1S(=O)(=O)N1CCN(c2ccc(F)cc2)CC1	Pf growth 48h 13µM, Pf growth 96h inconclusive
CCN1CCN(CCCNC(=O)c2ccccc2NC(=O)C2=C(C)OCCS2)CC1	Pf growth 96h inconclusive
COc1ccccc1-n1cnc2cc(NCc3ccccc3O)ccc21	Shiga inhibitor 69.8, Pf growth 48h inconclusive, CHX counter 21.7, Pf growth 96h inconclusive
Cn1nnnc1SCc1nnc(-c2ccc(F)cc2)o1	Shiga inhibitor 39, CHX counter 22 (no result: Pf growth 96h)
COc1ccc(CNC(=O)COC(=O)c2ccccn2)cc1	none (no result: NS1 function inh)
C#CCNC(=O)C1=C[C@H](C2CCCCC2)C[C@H](OCc2ccc(CO)cc2)O1	Shiga inhibitor 52.4, Pf growth 48h inconclusive, CHX counter 13.6
O=C(O)c1ccnc2c(O)cccc12	Pf growth 48h inconclusive, Pf growth 96h inconclusive (no result: Shiga inhibitor, CHX counter, NS1 function inh)
Cc1ccc(CNC(=O)C2CCN(c3nn4c(=O)cc(C)nc4s3)CC2)cc1	none
COc1cc2cnc(-c3ccccc3)c(-c3ccc([N+](=O)[O-])cc3)c2cc1OC	Pf growth 96h inconclusive (no result: Shiga inhibitor, CHX counter, NS1 function inh)
Cc1cc(O)c(C(=O)/C=C/c2ccccc2Br)c(=O)o1	Pf growth 48h inconclusive, CHX counter 20, NS1 function inh inconclusive (no result: Shiga inhibitor)
CN1C(=O)NC(c2cccc(O)c2)C(C(=O)c2cccs2)C1(O)C(F)(F)F (stereo not given)	Shiga inhibitor 85, CHX counter 57
CO/N=C(/C(=O)N[C@@H]1C(=O)N2C(C(=O)O)=C(CSc3cnns3)CS[C@H]12)c1csc(N)n1	none (no result: Shiga inhibitor, CHX counter, NS1 function inh, SARS PLP yeast)
COc1cc2ccccc2c2cc([N+](=O)[O-])oc12	none (no result: Shiga inhibitor, Pf growth 48h, CHX counter, Pf growth 96h, SARS PLP yeast)
Cc1noc(C)c1CSc1nc2sc(C)c(C)c2c(=O)n1-c1ccccc1	Pf growth 48h inconclusive (no result: Pf growth 96h)
COc1cccc(NC(=S)N2C3CCCC2CC(NC(=O)C2CC2)C3)c1 (stereo not given)	none
CC1(C)Cc2c(sc3c2c(=N)n(Cc2ccco2)c(=O)n3Cc2ccccc2)CO1	Pf growth 48h 9.3µM
O=C(C1CCCN(Cc2ccccc2Cl)C1)N1CCCCC1 (stereo not given)	none
Nc1ncc(Br)cc1N=Cc1ccccc1	Shiga inhibitor 27, CHX counter 75
COc1ccc(NC(=O)c2cc(-c3ccco3)on2)cc1	Shiga inhibitor 89.2, CHX counter 60.7, Pf growth 96h inconclusive (no result: NS1 function inh)
COc1ccc(CC(=O)O/N=C(\N)c2ccncc2)cc1	Shiga inhibitor 81.6, CHX counter 15.3
COc1cccc2c(N/N=C/c3ccc(O)c(O)c3)cc(C)nc12	Shiga inhibitor 53, CHX counter 22
CCOc1ccc(NC(=O)C2CCCN(S(=O)(=O)c3ccc4c(c3)CC(C)N4C(C)=O)C2)cc1 (stereo not given)	Pf growth 48h inconclusive, Pf growth 96h inconclusive
CC(C)CNC(=S)Nc1ccc(Oc2ccccc2)cc1	CHX counter 21, Pf growth 96h 5.2µM
COc1ccc(-c2c(C#N)c(N)nc3sc(C(=O)c4ccccc4)c(N)c23)cc1	Pf growth 48h 9.3µM
N#CC(C#N)=NNc1ccc(OC(F)(F)F)cc1	Shiga inhibitor 60.0, CHX counter 44.1 (no result: Pf growth 48h, Pf growth 96h, NS1 function inh, SARS PLP yeast)
CN1CCN(c2nc(-c3ccc(Cl)s3)cs2)CC1	Shiga inhibitor 50, CHX counter 46
Cc1ccc(-n2c(C)cc(C(=O)Cn3nc(C(=O)O)c4ccccc4c3=O)c2C)cc1	Shiga inhibitor 42, CHX counter 19, Pf growth 96h inconclusive

Compound activity: PubChem, National Center for Advancing Translational Sciences (NCATS)
